# Compound activity as filed in PubChem BioAssay.
# HCV inh: qHTS Assay for Inhibitors of Hepatitis C Virus (HCV); Huh7.5.1 HCVcc-Cre infection, luciferase reporter, 44 h; Potency, µM (doses to about 41.8 µM), most hits filed as inhibitors; 340,000 tested, 3.4% active
#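 Antiviral activity was scored by luciferase reporter output from cells infected with HCVcc-Cre (~0.5 moi) in presence of compound, 44 h infection period, cells seeded 1,000/well 4 h prior.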
# FMDV antiviral: High Throughput Screening for Foot and Mouth Disease Virus Antivirals. FMDV antiviral cell-based qHTS. Potency, µM (doses to about 57.9 µM), most hits filed as inhibitors. 410,000 tested, 1.2% active. AID 1159524, 2015; calls by dose curve; tested in HEK293T cells; further: read-out not given here; nearly all actives have a fitted effect of over 45% in size
# AmpC inh detg: qHTS Inhibitors of AmpC Beta-Lactamase (assay with detergent); P00811; AmpC hydrolysis of nitrocefin, absorbance 480 nm, 0.01% Triton; Potency, µM (highest dose often 114 µM), hits mostly inhibitors; 370,000 tested, 0.041% active; AID 485294, 2010; further: nearly all actives have a fitted effect of over 25% in size
# Target sequence (P00811 whole entry, looked up): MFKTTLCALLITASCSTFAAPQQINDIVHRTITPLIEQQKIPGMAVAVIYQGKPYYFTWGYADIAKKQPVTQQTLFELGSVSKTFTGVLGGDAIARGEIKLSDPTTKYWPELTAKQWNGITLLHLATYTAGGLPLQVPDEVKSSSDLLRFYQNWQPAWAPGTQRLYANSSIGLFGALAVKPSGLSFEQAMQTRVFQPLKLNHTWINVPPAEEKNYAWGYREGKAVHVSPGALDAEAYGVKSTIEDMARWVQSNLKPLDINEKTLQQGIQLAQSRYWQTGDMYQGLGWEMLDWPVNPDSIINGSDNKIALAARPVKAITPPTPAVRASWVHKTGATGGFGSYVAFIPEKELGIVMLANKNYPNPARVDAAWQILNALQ
#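 AmpC (5.3 nM in the dispensed reagent) in 20 mM phosphate pH 7.0 with 0.01% (detergent screen) or 0.0001% Triton X-100 was preincubated with compounds for 15 min at room temperature. Nitrocefin was then added from an 800 uM solution, and hydrolysis was followed at 480 nm.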
# AmpC inh no detg: qHTS Inhibitors of AmpC Beta-Lactamase (assay without detergent); Potency, µM (top dose mostly 57.1 µM), hits mostly inhibitors; 330,000 tested, 0.52% active; AmpC nitrocefin hydrolysis, absorbance 480 nm, 0.0001% Triton; AID 485341, 2010; P00811; further: nearly all actives have a fitted effect of over 20% in size
#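 20 mM phosphate pH 7.0 + 0.01% (detergent screen) or 0.0001% Triton X-100; 5.3 nM AmpC reagent; cpd preinc 15 min RT; nitrocefin (800 uM stock) to start; A480 q20 s × 4 min; Activity was normalised to no-enzyme and no-compound control wells.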
# HCMV inh: qHTS Assay for inhibitors of the human cytomegalovirus (HCMV); HFF cells, HCMV-luciferase reporter, 72 h; stronger effect = lower value; activity change, negative = inhibition, % at 57.5 µM; 410,000 tested, 4.5% active; AID 1259415, 2018; in the data active means activity change below about -60%; inconclusive means no clear call, values can overlap the other calls; inactive means above about -39%
#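 HFF cells seeded 16 h at 37C, treated with compounds, infected with luciferase-reporter HCMV at MOI 1 PFU/cell; luciferase read at 72 h post infection, normalized to buffer-only and Salinomycin controls.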
# Hits are given with their value; . = inactive; ? = inconclusive; / = no result shown; ! = not confirmed by another sample; [ ] = dose if it differs, or a comment. Rows were chosen to be rich in hits. Some 7.3% of all compounds tested hit in one or more screens of this group. Unless noted, the call rests on the fitted dose curve; in most records, active means well fitted curve in the direction sought with a large enough effect; inconclusive means small, poorly fitted or top-dose-only effect, or another doubt; inactive means no such curve, though single readings can be large; an effect the other way counts as inactive or inconclusive.
SMILES,HCV inh,FMDV antiviral,AmpC inh detg,AmpC inh no detg,HCMV inh
NC(=S)N/N=C1\CC(c2ccc3c(c2)OCCCO3)Oc2ccc(F)cc21 (stereo unspecified),8.9µM,?,.,.,.
O=C(CNC(=O)c1ccc(Cl)cc1)NCc1ccccn1,.,.,.,.,.
CCn1c2ccccc2c2cc(NC(=O)c3ccco3)ccc21,3.2µM,/,?,.,-69
O=C1Cc2c([nH]c3ccc([N+](=O)[O-])cc23)-c2ccccc2N1,?,.,/,/,-98
COc1ccc([C@H]2C[C@@H](O)[C@H](n3cc(-c4ccc(F)cc4)nn3)CN2CC2CCCCC2)cc1,/,.,/,/,.
Clc1ccc2oc(-c3ccccc3)cc(=NCCCN3CCOCC3)c2c1,?,.,.,.,.
COc1ccc(O)c(C2=Nc3ccccc3N=C(c3ccccc3)C2)c1,.,25µM!,?,.,.
Cc1cnc(CN(C)Cc2nc(Cc3cccc(C(F)(F)F)c3)no2)[nH]1,.,.,.,.,.
CN1C(=O)/C(=C/c2ccccc2F)Sc2ccc(C(=O)NCC3CCCO3)cc21 (stereo unspecified),.,.,?,.,.
Cc1ccccc1C(=O)Nc1ccnn1C1CCN(Cc2cccnc2)CC1,.,.,.,.,.
COc1ccccc1CNc1nc2c(S(=O)(=O)c3ccc(C)c(C)c3)nnn2c2ccc(Cl)cc12,/,.,.,/,.
CCOc1cc(-c2nc(-c3ccccc3)c(-c3cc([N+](=O)[O-])ccc3C)[nH]2)ccc1O,?,?,.,/,-82.2
COc1ccc(CCc2nnc(CCC(=O)NCC3CCCO3)o2)cc1 (stereo unspecified),.,.,.,.,-69
O=C(Nc1nc(-c2cccs2)cs1)c1ccc(S(=O)(=O)N2CCCC2)cc1,?,10µM,.,.,-90.3
CC(C)(C)c1cc(NCCCn2ccnc2)n2ncc(-c3ccc(Cl)cc3)c2n1,25.1µM,.,.,.,.
COC(=O)C1=C(c2ccc(F)cc2OCc2ccccc2)C[C@@H]2CC[C@H]1N2C(=O)NCc1ccccc1Cl,?,.,.,.,-63
O=C(c1ccccc1)N1CCc2cc(CNS(=O)(=O)c3ccccc3Cl)ccc21,/,?,.,/,-78
COc1ccc2[nH]cc(/C=C/C(=O)c3ccccc3)c2c1,10µM,.,.,.,.
COc1ccc(OC)c(C2c3c(-c4ccc(Br)cc4)n[nH]c3C(=O)N2c2ccc(Cl)cc2)c1 (stereo unspecified),/,.,.,/,-104.9
O=C(Nc1ccnn1C1CCN(Cc2ccc(OC(F)F)cc2)CC1)C1CCCC1,22.4µM,.,.,.,.
O=[N+]([O-])c1cnccc1Nc1ccccc1,.,.,?,.,.
COc1cc(=O)n2c(c1C(=O)N(C)Cc1nonc1C)CCN(CC1CC=CCC1)CC2 (stereo unspecified),/,.,/,/,/
CCOc1ccc(C(=O)Nc2ccc(C(=O)OCc3cc(=O)n4nc(CC)sc4n3)cc2)cc1,/,.,.,/,.
O=C(NNC(=O)C12CC3CC(CC(Cl)(C3)C1)C2)c1csc(N2CCOCC2)n1,.,.,.,.,/
COc1ccc2[nH]cc(C(=O)CCl)c2c1,?,28µM,.,.,-100
SMILES,HCV inh,FMDV antiviral,AmpC inh detg,AmpC inh no detg,HCMV inh
Cc1ccc(Nc2nccc(N(C)c3ccc4c(C)n(C)nc4c3)n2)cc1S(N)(=O)=O,/,/,/,/,-84
Oc1ccc(Cl)cc1Cc1ccccc1,.,.,/,/,.
Cc1cc(C)cc(OCC(=O)NNC(=S)NC(=O)C2CC2)c1,.,?,.,.,-80
Cc1cc(/C=C2/SC(=S)N(c3cccc(C(F)(F)F)c3)C2=O)c(C)n1-c1cccnc1,1.58µM,?,/,/,/
O=C(Nc1ccc(Cl)c(Cl)c1)c1ccc(Cn2cc(Cl)cn2)cc1,?,.,.,.,.
Cc1cc(C)c2c(CN3CCN(c4ccccc4F)CC3)cc(=O)oc2c1,/,.,/,/,.
COc1ccc(-c2cn3c(n2)sc2cc(C(=O)NCC(C)c4ccccc4)ccc23)cc1 (stereo unspecified),/,.,.,/,/
COc1ccc([N+](=O)[O-])cc1NCc1cccc([N+](=O)[O-])c1,3.98µM,.,.,.,.
CCN1CCC(CNCc2cn(-c3ccc(OC)cc3)nc2-c2ccccc2Cl)C1 (stereo unspecified),11.2µM,.,.,.,-70.8
CC(=O)N1CCc2cc(S(=O)(=O)CCC(=O)NCc3ccc(F)cc3)ccc21,.,.,.,.,-61
Cn1c(=O)n(Cc2ccccc2)c(=O)c2c1nc1n2CCN1c1ccccc1,/,.,.,/,?
Cc1ccn2c(=O)c(C(=O)NC(C)c3ccccc3)c(O)nc2c1 (stereo unspecified),/,.,.,/,-70
CN(C)S(=O)(=O)N1CCN(c2ccnc3cc(Cl)ccc23)CC1,.,.,.,.,/
OCC[n+]1ccc(/C=C/c2c[nH]c3ccccc23)cc1,3.5µM,.,.,.,-99
CCOC(=O)c1c(-c2ccccc2)csc1NC(=S)N(CC)CC,?,?,.,.,.
COc1cc(OC)c(NC(=O)N2CCC(CN3CCCC3)CC2)cc1Cl,/,.,.,/,.
O=C(c1ccccc1)N1CCc2cc(CNS(=O)(=O)c3ccc(Cl)s3)ccc21,/,.,.,/,-70
COc1ccc(NC(=O)c2ccc(C)cc2)cc1,.,.,.,.,.
O=[N+]([O-])c1ccc(N2CCN(c3ccc([N+](=O)[O-])cc3CO)CC2)c(CO)c1,3.2µM,?,?,.,-66
O=C(Nc1ccc(Br)c(Cl)c1)c1ccc(C(=O)Nc2ccc(Br)c(Cl)c2)cc1,/,?,.,/,.
Cc1c(Cl)cccc1NC(=S)NCCCN(C)C,.,.,.,.,.
COc1ccc2c(c1OC)C(=O)OC2Nc1nc(-c2cc3cc(Br)ccc3oc2=O)cs1 (stereo unspecified),.,.,.,32µM,.
O[C@H]1C[C@H](c2ccccc2)N(CC2CCCCC2)C[C@@H]1n1cc(-c2ccc(F)cc2)nn1,/,?,/,/,-101
CC(OC(=O)CN1C(=O)NC2(CCCCC2C)C1=O)c1ccccc1 (stereo unspecified),.,.,.,.,.
CC(=O)Nc1ccc(NC(=O)c2cnc(N3CCN(Cc4cccc(C(F)(F)F)c4)C3=O)o2)cc1,/,/,/,/,.
CN(C)S(=O)(=O)c1ccc(C(=O)Nc2nc(-c3cccs3)cs2)cc1,10µM,?,?,.,-81.2
O=[N+]([O-])c1cccc(N/N=C/c2cccc(O)c2O)c1,?,.,.,16µM,.
Cc1ccc(C)c(C(=O)N(Cc2nc(-c3ccc(Cl)cc3)no2)C(C)C)c1,10µM,?,.,.,.
Cc1cccc(NC(=O)COC(=O)CN2C(=O)c3ccccc3C2=O)c1,/,.,/,/,.
O=C(Nc1cc(Cl)cc2c1-c1ccc(Cl)cc1C2O)C(Cl)Cl (stereo unspecified),11µM,.,/,/,.
